Reference: the supplement of paper PMC8728848
Many of the other results were omitted from the sample, so the strongest signals are more common in it than they were.

Columns and labels:
Assay in all cases: glycan array binding signal (z-score within array); higher = stronger binding
Settings in all cases: glycan notation: IUPAC condensed, linker removed
[1] = biological target: Fuc(a1-2)Gal(b1-3)GlcNAc(b1-3)[Neu5Ac(a2-6)Gal(b1-4)GlcNAc(b1-6)]Gal(b1-4)Glc
In short: (§1)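 From the Consortium for Functional Glycomics database, 3228 arrays were curated, keeping only those whose protein sequence was available. Binding is given as a within-array Z-score averaged across arrays sharing a protein sequence and across linkers. Negative Z-scores can be read as non-binding.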

[2] = biological target: Fuc(a1-2)Gal(b1-4)GlcNAc(b1-2)Man
In short: as §1

[3] = biological target: Fuc(a1-2)Gal(b1-4)GlcNAc(b1-2)[Fuc(a1-2)Gal(b1-4)GlcNAc(b1-4)]Man(a1-3)[Fuc(a1-2)Gal(b1-4)GlcNAc(b1-2)Man(a1-6)]Man(b1-4)GlcNAc(b1-4)GlcNAc
In short: as §1

[4] = biological target: Fuc(a1-2)Gal(b1-4)GlcNAc(b1-3)Gal(b1-4)GlcNAc(b1-3)Gal(b1-4)GlcNAc
In short: as §1

[5] = biological target: Fuc(a1-2)[Gal(a1-3)]Gal(b1-3)GalNAc(b1-3)Gal(a1-4)Gal(b1-4)Glc
In short: as §1

[6] = biological target: Fuc(a1-3)[Gal(b1-4)]Glc6S
In short: as §1

[7] = biological target: Fuc(a1-3)[Gal(b1-4)]GlcNAc(b1-2)Man(a1-3)[Fuc(a1-3)[Gal(b1-4)]GlcNAc(b1-2)Man(a1-6)]Man(b1-4)GlcNAc(b1-4)GlcNAc
In short: as §1

[8] = biological target: Fuc(a1-3)[Gal(b1-4)]GlcNAc(b1-3)Gal(b1-3)[Fuc(a1-4)]GlcNAc
In short: as §1

[9] = biological target: Fuc(a1-3)[Gal(b1-4)]GlcNAc(b1-3)Gal(b1-4)[Fuc(a1-3)]GlcNAc
In short: as §1

[10] = biological target: Fuc(a1-3)[Gal(b1-4)]GlcNAc(b1-3)GalNAc
In short: as §1

Gal(a1-3)Gal = biological target: Gal(a1-3)Gal
In short: as §1

[11] = biological target: Gal(a1-3)Gal(b1-3)GlcNAc(b1-2)Man(a1-3)[Gal(a1-3)Gal(b1-3)GlcNAc(b1-2)Man(a1-6)]Man(b1-4)GlcNAc(b1-4)GlcNAc
In short: as §1

[12] = biological target: Gal(a1-3)Gal(b1-4)[Fuc(a1-3)]GlcNAc(b1-2)Man(a1-3)[Gal(a1-3)Gal(b1-4)[Fuc(a1-3)]GlcNAc(b1-2)Man(a1-6)]Man(b1-4)GlcNAc(b1-4)GlcNAc
In short: as §1

Gal(a1-4)Gal(b1-4)GlcNAc = biological target: Gal(a1-4)Gal(b1-4)GlcNAc
In short: as §1

[13] = biological target: Gal(b1-3)GalNAc(b1-3)Gal(a1-4)Gal(b1-4)Glc
In short: as §1

[14] = biological target: Gal(b1-3)GlcNAc(a1-3)Gal(b1-4)GlcNAc
In short: as §1

[15] = biological target: Gal(b1-3)GlcNAc(b1-3)GalNAc
In short: as §1

[16] = biological target: Gal(b1-3)[Fuc(a1-4)]GlcNAc(b1-2)Man(a1-3)[Gal(b1-3)[Fuc(a1-4)]GlcNAc(b1-2)Man(a1-6)]Man(b1-4)GlcNAc(b1-4)[Fuc(a1-6)]GlcNAc
In short: as §1

[17] = biological target: Gal(b1-3)[Neu5Ac(a2-6)]GalNAc
In short: as §1

[18] = biological target: Gal(b1-4)GlcNAc(b1-2)[Gal(b1-4)GlcNAc(b1-4)]Man(a1-3)[GlcNAc(b1-4)][Gal(b1-4)GlcNAc(b1-2)Man(a1-6)]Man(b1-4)GlcNAc(b1-4)GlcNAc
In short: as §1

[19] = biological target: Gal(b1-4)GlcNAc(b1-3)Gal(b1-4)Glc
In short: as §1

[20] = biological target: Gal(b1-4)GlcNAc(b1-3)Gal(b1-4)GlcNAc(b1-2)Man(a1-3)[Gal(b1-4)GlcNAc(b1-3)Gal(b1-4)GlcNAc(b1-2)Man(a1-6)]Man(b1-4)GlcNAc(b1-4)GlcNAc
In short: as §1

[21] = biological target: Gal(b1-4)GlcNAc(b1-3)Gal(b1-4)GlcNAc(b1-3)Gal(b1-4)GlcNAc(b1-3)Gal(b1-4)GlcNAc(b1-2)Man(a1-3)[Gal(b1-4)GlcNAc(b1-3)Gal(b1-4)GlcNAc(b1-3)Gal(b1-4)GlcNAc(b1-3)Gal(b1-4)GlcNAc(b1-2)Man(a1-6)]Man(b1-4)GlcNAc(b1-4)[Fuc(a1-6)]GlcNAc
In short: as §1

[22] = biological target: Gal(b1-4)GlcNAc(b1-3)Gal(b1-4)GlcNAc(b1-3)Gal(b1-4)GlcNAc(b1-3)Gal(b1-4)GlcNAc(b1-2)[Gal(b1-4)GlcNAc(b1-3)Gal(b1-4)GlcNAc(b1-3)Gal(b1-4)GlcNAc(b1-3)Gal(b1-4)GlcNAc(b1-6)]Man(a1-6)[Gal(b1-4)GlcNAc(b1-3)Gal(b1-4)GlcNAc(b1-3)Gal(b1-4)GlcNAc(b1-3)Gal(b1-4)GlcNAc(b1-2)Man(a1-3)]Man(b1-4)GlcNAc(b1-4)[Fuc(a1-6)]GlcNAc
In short: as §1

Gal3S(b1-4)Glc6S = biological target: Gal3S(b1-4)Glc6S
In short: as §1

[23] = biological target: Gal3S(b1-4)[Fuc(a1-3)]Glc6S
In short: as §1

Gal6S(b1-3)GlcNAc = biological target: Gal6S(b1-3)GlcNAc
In short: as §1

[24] = biological target: GalNAc(a1-3)GalNAc(b1-3)Gal(a1-4)Gal(b1-4)Glc
In short: as §1

[25] = biological target: GalNAc(b1-3)Gal(a1-6)Gal(b1-4)Glc
In short: as §1

[26] = biological target: GalNAc3S(b1-4)[Fuc(a1-3)]GlcNAc
In short: as §1

Glc(a1-4)Glc = biological target: Glc(a1-4)Glc
In short: as §1

GlcA(b1-3)Gal = biological target: GlcA(b1-3)Gal
In short: as §1

[27] = biological target: GlcNAc(b1-2)Gal(b1-3)GalNAc
In short: as §1

[28] = biological target: GlcNAc(b1-3)Gal(b1-4)GlcNAc(b1-2)Man(a1-3)[GlcNAc(b1-3)Gal(b1-4)GlcNAc(b1-2)Man(a1-6)]Man(b1-4)GlcNAc(b1-4)GlcNAc
In short: as §1

[29] = biological target: GlcNAc(b1-3)Gal(b1-4)GlcNAc(b1-2)[GlcNAc(b1-3)Gal(b1-4)GlcNAc(b1-6)]Man(a1-6)[GlcNAc(b1-3)Gal(b1-4)GlcNAc(b1-2)Man(a1-3)]Man(b1-4)GlcNAc(b1-4)GlcNAc
In short: as §1

[30] = biological target: GlcNAc(b1-3)Gal(b1-4)GlcNAc(b1-3)Gal(b1-4)GlcNAc(b1-2)Man(a1-3)[GlcNAc(b1-3)Gal(b1-4)GlcNAc(b1-3)Gal(b1-4)GlcNAc(b1-2)Man(a1-6)]Man(b1-4)GlcNAc(b1-4)GlcNAc
In short: as §1

[31] = biological target: GlcNAc(b1-3)Gal(b1-4)GlcNAc(b1-3)Gal(b1-4)GlcNAc(b1-3)Gal(b1-4)GlcNAc(b1-2)Man(a1-3)[GlcNAc(b1-3)Gal(b1-4)GlcNAc(b1-3)Gal(b1-4)GlcNAc(b1-3)Gal(b1-4)GlcNAc(b1-2)Man(a1-6)]Man(b1-4)GlcNAc(b1-4)[Fuc(a1-6)]GlcNAc
In short: as §1

[32] = biological target: GlcNAc(b1-3)Gal(b1-4)GlcNAc(b1-3)Gal(b1-4)GlcNAc(b1-3)Gal(b1-4)GlcNAc(b1-3)Gal(b1-4)GlcNAc(b1-2)Man(a1-3)[GlcNAc(b1-3)Gal(b1-4)GlcNAc(b1-3)Gal(b1-4)GlcNAc(b1-3)Gal(b1-4)GlcNAc(b1-3)Gal(b1-4)GlcNAc(b1-2)Man(a1-6)]Man(b1-4)GlcNAc(b1-4)GlcNAc
In short: as §1

[33] = biological target: GlcNAc(b1-3)Gal(b1-4)GlcNAc(b1-6)[GlcNAc(b1-3)Gal(b1-3)]GalNAc
In short: as §1

[34] = biological target: GlcNAc(b1-4)Gal(b1-4)GlcNAc
In short: as §1

Kdn(a2-6)Gal(b1-4)GlcNAc = biological target: Kdn(a2-6)Gal(b1-4)GlcNAc
In short: as §1

Man(a1-2)Man(a1-3)Man = biological target: Man(a1-2)Man(a1-3)Man
In short: as §1

[35] = biological target: Man(a1-3)[Man(a1-6)]Man(a1-6)[Man(a1-3)]Man(b1-4)GlcNAc(b1-4)GlcNAc
In short: as §1

[36] = biological target: Neu5Ac(a2-3)Gal(b1-3)GlcNAc6S
In short: as §1

[37] = biological target: Neu5Ac(a2-3)Gal(b1-4)GlcNAc(b1-3)Gal(b1-4)GlcNAc(b1-3)Gal(b1-4)GlcNAc
In short: as §1

[38] = biological target: Neu5Ac(a2-3)Gal(b1-4)[Fuc(a1-3)]GlcNAc(b1-3)GalNAc
In short: as §1

[39] = biological target: Neu5Ac(a2-3)Gal(b1-4)[Fuc(a1-3)]GlcNAc6S
In short: as §1

[40] = biological target: Neu5Ac(a2-3)[GalNAc(b1-4)]Gal(b1-4)GlcNAc
In short: as §1

[41] = biological target: Neu5Ac(a2-3)[GalNAc(b1-4)]Gal(b1-4)GlcNAc(b1-3)GalNAc
In short: as §1

Neu5Ac(a2-6)Gal = biological target: Neu5Ac(a2-6)Gal
In short: as §1

[42] = biological target: Neu5Ac(a2-6)Gal(b1-3)GlcNAc(b1-3)[Gal(b1-4)GlcNAc(b1-6)]Gal(b1-4)Glc
In short: as §1

[43] = biological target: Neu5Ac(a2-6)Gal(b1-4)GlcNAc(b1-2)Man(a1-3)[Neu5Ac(a2-6)Gal(b1-4)GlcNAc(b1-2)Man(a1-6)]Man(b1-4)GlcNAc(b1-4)[Fuc(a1-6)]GlcNAc
In short: as §1

Neu5Ac(a2-6)GalNAc = biological target: Neu5Ac(a2-6)GalNAc
In short: as §1

Neu5Ac(b2-6)GalNAc = biological target: Neu5Ac(b2-6)GalNAc
In short: as §1

B1: Langerin K299A/K313A (Homo sapiens), Q9UJ71 (protein)
chain: STLNAQIPELKSDLEKASALNTKIRALQGSLENMSKLLKRQNDILQVVSQGWKYFKGNFYYFSLIPKTWYSAEQFCVSRNSHLTSVTSESEQEFLYKTAGGLIYWIGLTKAGMEGDWSWVDDTPFNKVQSARFWIPGEPNNAGNNEHCGNIAAPSLQAWNDAPCDATFLFICKRPYVPSEP
- glycan array binding signal (z-score) [1]: 0.388
- glycan array binding signal (z-score) [2]: -0.127
- glycan array binding signal (z-score) [3]: 2.71
- glycan array binding signal (z-score) [4]: 0.332
- glycan array binding signal (z-score) [5]: -0.015
- glycan array binding signal (z-score) [6]: 3.28
- glycan array binding signal (z-score) [7]: 0.222
- glycan array binding signal (z-score) [8]: 0.313
- glycan array binding signal (z-score) [9]: 0.842
- glycan array binding signal (z-score) [10]: -0.202
- glycan array binding signal (z-score) (Gal(a1-3)Gal): -0.327
- glycan array binding signal (z-score) [11]: 1.22
- glycan array binding signal (z-score) [12]: 0.892
- glycan array binding signal (z-score) (Gal(a1-4)Gal(b1-4)GlcNAc): -0.009
- glycan array binding signal (z-score) [13]: -0.916
- glycan array binding signal (z-score) [14]: -0.826
- glycan array binding signal (z-score) [15]: 0
- glycan array binding signal (z-score) [16]: 1.85
- glycan array binding signal (z-score) [17]: 0.445
- glycan array binding signal (z-score) [18]: -0.95
- glycan array binding signal (z-score) [19]: -0.709
- glycan array binding signal (z-score) [20]: 3.14
- glycan array binding signal (z-score) [21]: 3.97
- glycan array binding signal (z-score) [22]: 3.09
- glycan array binding signal (z-score) (Gal3S(b1-4)Glc6S): -0.193
- glycan array binding signal (z-score) [23]: 5.35
- glycan array binding signal (z-score) (Gal6S(b1-3)GlcNAc): -0.241
- glycan array binding signal (z-score) [24]: 0.162
- glycan array binding signal (z-score) [25]: 0.155
- glycan array binding signal (z-score) [26]: -1
- glycan array binding signal (z-score) (Glc(a1-4)Glc): -0.103
- glycan array binding signal (z-score) (GlcA(b1-3)Gal): -0.832
- glycan array binding signal (z-score) [27]: 0.486
- glycan array binding signal (z-score) [28]: 0.619
- glycan array binding signal (z-score) [29]: 3.64
- glycan array binding signal (z-score) [30]: 0.828
- glycan array binding signal (z-score) [31]: 5.83
- glycan array binding signal (z-score) [32]: 2.75
- glycan array binding signal (z-score) [33]: -0.82
- glycan array binding signal (z-score) [34]: -0.886
- glycan array binding signal (z-score) (Kdn(a2-6)Gal(b1-4)GlcNAc): 0.407
- glycan array binding signal (z-score) (Man(a1-2)Man(a1-3)Man): -1.07
- glycan array binding signal (z-score) [35]: -0.582
- glycan array binding signal (z-score) [36]: -0.784
- glycan array binding signal (z-score) [37]: 0.361
- glycan array binding signal (z-score) [38]: 3.01
- glycan array binding signal (z-score) [39]: 0.192
- glycan array binding signal (z-score) [40]: -0.463
- glycan array binding signal (z-score) [41]: 0.982
- glycan array binding signal (z-score) (Neu5Ac(a2-6)Gal): 0.01
- glycan array binding signal (z-score) [42]: 0.329
- glycan array binding signal (z-score) [43]: 3.07
- glycan array binding signal (z-score) (Neu5Ac(a2-6)GalNAc): -0.621
- glycan array binding signal (z-score) (Neu5Ac(b2-6)GalNAc): -0.61
